Most compounds without a hit are left out; they make up all but 2.9% or so of the library.
MEKK2mut PB1 HTS = signal of MEK5 binding to mutant human MEKK2 PB1 domain; 290,000 compounds, 0.35% hits; AID 1530; percent response, % at 10 µM; bead flow cytometry, Alexa488-MEK5 binding to MEKK2 mutant; in the data active = percent response above about 24%, passing the limit was not always enough
MEKK2 WT-MEK5 = raises or lowers MEK5 binding to wildtype human MEKK2 PB1 domain | bead flow cytometry, Alexa488-MEK5 binding to MEKK2 WT; actives lie on both sides | binding response (% of control), % at 10 µM | 290,000 compounds, 1.1% hits; in the data active = binding response below about 67% or above about 130%
CRFBP-R2 agonist = agonists of human CRF-binding protein/CRF-R2 receptor complex; activation, % at 13.2 µM; 350,000 compounds, 0.46% hits; AID 588473; HEK293 CRF-R2/CRF-BP, calcium dye fluorescence (FLIPR); percent of saturating CRF peptide response;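 active = activation of at least 50%, plus an integration ratio under a set limit after plate pattern correction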;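 also: plate controls were neutral control wells without compound for no effect and CRF at EC100 for full effect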
MEKK3 PB1 HTS = raises or lowers MEK5 binding to the human MEKK3 PB1 domain | Q99759 | binding response (% of control), % at 10 µM | 290,000 compounds, 1.4% hits | bead-based flow cytometry, Alexa488-MEK5 binding to MEKK3; actives lie on both sides; 0 = blocked by unlabeled MEK5, 100 = vehicle;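 active = binding response more than 3 SD above or below the average of its plate-row segment, actives on both sides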;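 also: Alexa488 bead fluorescence after subtracting the streptavidin-only scavenger bead signal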
Target sequence (Q99759 whole entry, looked up, the tested form may be a part): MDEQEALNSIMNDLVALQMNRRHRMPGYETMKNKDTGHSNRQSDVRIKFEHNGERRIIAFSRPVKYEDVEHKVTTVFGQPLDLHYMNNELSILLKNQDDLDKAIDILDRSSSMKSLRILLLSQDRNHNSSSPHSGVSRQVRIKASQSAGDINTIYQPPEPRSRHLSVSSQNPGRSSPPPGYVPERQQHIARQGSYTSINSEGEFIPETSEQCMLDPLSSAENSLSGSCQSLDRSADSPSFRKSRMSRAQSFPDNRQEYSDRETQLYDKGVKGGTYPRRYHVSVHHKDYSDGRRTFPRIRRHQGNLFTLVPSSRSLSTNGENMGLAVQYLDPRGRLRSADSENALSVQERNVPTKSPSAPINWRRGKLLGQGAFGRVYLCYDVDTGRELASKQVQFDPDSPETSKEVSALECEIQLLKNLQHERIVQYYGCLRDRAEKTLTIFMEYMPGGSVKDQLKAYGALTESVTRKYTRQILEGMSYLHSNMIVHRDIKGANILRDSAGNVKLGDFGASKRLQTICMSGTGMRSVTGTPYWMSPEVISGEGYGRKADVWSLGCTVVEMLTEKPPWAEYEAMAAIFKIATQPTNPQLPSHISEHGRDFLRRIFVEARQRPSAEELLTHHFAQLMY
CRFBP-R2 block = CRF-BP/CRF-R2 complex antagonism; HEK293 CRF-R2/CRF-BP, CRF-induced calcium fluorescence; inhibition, % at 11.8 µM; 350,000 compounds, 0.59% hits;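 active = inhibition of the ligand-induced calcium signal above about 50% at the single tested concentration, limit read from the data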
ABCB6 inh MLPCN = human ABCB6 transporter inhibition; Q9NP58; K562-ABCB6 porphyrin accumulation, flow cytometry, 1 h; active compounds read low; fluorescence ratio to DMSO, % at 10 µM; 360,000 compounds, 0.19% hits;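 active = fluorescence ratio to DMSO below 75%, the collection mean minus 3 SD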;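 also: signal is porphyrin accumulated inside mitochondria; 100% equals median channel fluorescence of DMSO control wells; lower ratio means ABCB6 inhibition with less porphyrin fluorescence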
MEKK2wt confirm = raises or lowers MEK5 binding to wildtype human MEKK2, retest; binding response (% of control), % at 10 µM; bead flow cytometry, Alexa488-MEK5 binding to MEKK2 WT; actives lie on both sides; shares compounds with MEKK3 PB1 HTS; 5,900 compounds, 2.4% hits; in the data active = binding response below about 16% or above about 210%; inactive = in between
MEKK2mut-MEK5 = signal of MEK5 binding to mutant human MEKK2, retest; bead flow cytometry, Alexa488-MEK5 binding to MEKK2 mutant; AID 1893; shares compounds with MEKK3 PB1 HTS; 5,900 compounds, 2% hits; percent response, % at 10 µM; in the data active = percent response mostly above about 71%, no sharp cut-off; inactive = mostly below about 38%;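 also: higher means compound restores mutant binding toward wildtype level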
MEKK3-MEK5 inh = MEKK3-MEK5 PB1 inhibition, single concentration confirmation; shares compounds with MEKK3 PB1 HTS; 5,900 compounds, 1.8% hits; AID 1894; binding response (% of control), % at 10 µM; bead flow cytometry, Alexa488-MEK5 binding to MEKK3; active compounds read low;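 active = binding response below 72% of control, or above a set upper limit, though filed actives all read lower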;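 also: 100% = DMSO only wells and 0% = binding blocked by excess unlabeled MEK5; lower values mean stronger disruption of MEK5 binding to MEKK3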
* marks the source's active call; other numbers are inactive results; [ ] = remark or other dose.

C/C(CC(=O)Nc1cccc(Cl)c1Cl)=N\NC(=O)c1ccccc1C was read as MEKK2mut PB1 HTS -18, MEKK2 WT-MEK5 4.0*[inhibitor], CRFBP-R2 agonist -3, MEKK3 PB1 HTS 3.0*[inhibitor], CRFBP-R2 block 8, ABCB6 inh MLPCN 94, MEKK2wt confirm 97, MEKK2mut-MEK5 4 and MEKK3-MEK5 inh 102.
COc1ccc(-c2nc(C#N)c(N3CCOCC3)o2)cc1OC was read as MEKK2mut PB1 HTS -10, MEKK2 WT-MEK5 84, CRFBP-R2 agonist -1, MEKK3 PB1 HTS 77*[inhibitor], CRFBP-R2 block 15, ABCB6 inh MLPCN 102, MEKK2wt confirm 100, MEKK2mut-MEK5 2 and MEKK3-MEK5 inh 97.
Screening O=C(CC1C(=O)NCCN1C(=S)Nc1ccccc1)Nc1ccc2c(c1)OCCO2 (stereo not given) returned MEKK2mut PB1 HTS 5, MEKK2 WT-MEK5 100, CRFBP-R2 agonist 3, MEKK3 PB1 HTS 104, CRFBP-R2 block -12 and ABCB6 inh MLPCN 97.
CC12CCC(C)(O1)C1C(=O)N(c3nccs3)C(=O)C12 (stereo not given) was read as CRFBP-R2 agonist -2, CRFBP-R2 block -10 and ABCB6 inh MLPCN 99.
O=C(Nc1ccc(Oc2ccccc2)nc1)C1CCCCN1Cc1ccc(OCCO)cc1 (stereo not given) was read as MEKK2mut PB1 HTS 15, MEKK2 WT-MEK5 110, CRFBP-R2 agonist -1, MEKK3 PB1 HTS 108, CRFBP-R2 block -3 and ABCB6 inh MLPCN 92.
C[C@H](CO)N1C[C@H](C)[C@H](CN(C)C(=O)N[C@H](C)c2ccccc2)OCc2ccccc2-c2c(n(C)c3ccccc23)C1=O was read as CRFBP-R2 agonist 2, CRFBP-R2 block -3 and ABCB6 inh MLPCN 96.
Screening CN1CCN(C2=Cc3ccccc3Sc3cc(F)c(Cl)cc32)CC1 returned MEKK2mut PB1 HTS 10, MEKK2 WT-MEK5 134*, CRFBP-R2 agonist 17, MEKK3 PB1 HTS 99, CRFBP-R2 block -75, ABCB6 inh MLPCN 92, MEKK2wt confirm 163, MEKK2mut-MEK5 30 and MEKK3-MEK5 inh 103.
`Nc1nc(-c2ccccc2)nc2nonc12` gave CRFBP-R2 agonist 0, CRFBP-R2 block 18 and ABCB6 inh MLPCN 96.
`Cc1ccc(CSc2nnc(C)c(=O)n2N)cc1` gave MEKK2mut PB1 HTS -1, MEKK2 WT-MEK5 101, CRFBP-R2 agonist 0, MEKK3 PB1 HTS 131*, CRFBP-R2 block 11, ABCB6 inh MLPCN 91, MEKK2wt confirm 102, MEKK2mut-MEK5 2 and MEKK3-MEK5 inh 100.
For COc1ccccc1NC(=S)N1C2CCC1CC(NC(=O)NC13CC4CC(CC(C4)C1)C3)C2 (stereo not given) the results were MEKK2mut PB1 HTS -5, MEKK2 WT-MEK5 93, CRFBP-R2 agonist -1, MEKK3 PB1 HTS 94, CRFBP-R2 block -7 and ABCB6 inh MLPCN 93.
Screening CCC(CC)c1nnc(NC(=O)C2CC(=O)N(c3ccc4c(c3)OCCO4)C2)s1 (stereo not given) returned MEKK2mut PB1 HTS 1, MEKK2 WT-MEK5 110, CRFBP-R2 agonist -1, MEKK3 PB1 HTS 135*, CRFBP-R2 block -1, ABCB6 inh MLPCN 102, MEKK2wt confirm 66, MEKK2mut-MEK5 -18 and MEKK3-MEK5 inh 61*.
`COc1ccc(S(=O)(=O)Nc2ccccc2C)cc1C(=O)N1CCOCC1` gave MEKK2mut PB1 HTS 5, MEKK2 WT-MEK5 100, CRFBP-R2 agonist 0, MEKK3 PB1 HTS 100, CRFBP-R2 block 11 and ABCB6 inh MLPCN 95.
CCOc1ccc2nc(N(CCCN(C)C)C(=O)c3ccc4c(c3)CCCC4)sc2c1 was read as MEKK2mut PB1 HTS 26*, MEKK2 WT-MEK5 158*, CRFBP-R2 agonist 11, MEKK3 PB1 HTS 105, CRFBP-R2 block -30, ABCB6 inh MLPCN 101, MEKK2wt confirm 160, MEKK2mut-MEK5 37 and MEKK3-MEK5 inh 105.
CCN1CCC(CNCc2cn(-c3ccc(OC)cc3)nc2-c2ccccc2Cl)C1 (stereo not given) was read as MEKK2mut PB1 HTS 34, MEKK2 WT-MEK5 180*, CRFBP-R2 agonist 8, MEKK3 PB1 HTS 104, CRFBP-R2 block -31, ABCB6 inh MLPCN 101, MEKK2wt confirm 189, MEKK2mut-MEK5 69 and MEKK3-MEK5 inh 113.
For CC1(C)CC[C@]2(C(=O)O)CC[C@]3(C)C(=CC[C@@H]4[C@@]5(C)CC[C@H](O)C(C)(C)[C@@H]5CC[C@]43C)[C@@H]2C1 the results were MEKK2mut PB1 HTS 1, MEKK2 WT-MEK5 150*, CRFBP-R2 agonist 1, MEKK3 PB1 HTS 125, CRFBP-R2 block -38, ABCB6 inh MLPCN 95, MEKK2wt confirm 101, MEKK2mut-MEK5 1 and MEKK3-MEK5 inh 101.
Cc1ccc(N2C(=O)C3C(c4ccccc4)N4CCCN4C3(C)C2=O)cc1 (stereo not given) was read as MEKK2mut PB1 HTS -1, MEKK2 WT-MEK5 84, CRFBP-R2 agonist 3, MEKK3 PB1 HTS 66*[inhibitor], CRFBP-R2 block -6, ABCB6 inh MLPCN 87, MEKK2wt confirm 105, MEKK2mut-MEK5 2 and MEKK3-MEK5 inh 102.
Screening COc1ccc(-c2[nH]ncc2CN2CCCCCCC2)c(OC)c1 returned MEKK2mut PB1 HTS 98*, MEKK2 WT-MEK5 223*, CRFBP-R2 agonist 0, MEKK3 PB1 HTS 108, CRFBP-R2 block -12, ABCB6 inh MLPCN 90, MEKK2wt confirm 214*, MEKK2mut-MEK5 79* and MEKK3-MEK5 inh 112.
Screening COc1cc(C(=O)NNC(=S)NC(=O)c2ccc(Cl)cc2)cc(OC)c1OC returned MEKK2mut PB1 HTS 2, MEKK2 WT-MEK5 109, CRFBP-R2 agonist 35, MEKK3 PB1 HTS 102, CRFBP-R2 block -9 and ABCB6 inh MLPCN 96.
CCc1ccc(OCC2c3cc(OC)c(OC)cc3CCN2C(=S)NC)cc1 (stereo not given) was read as MEKK2mut PB1 HTS 0, MEKK2 WT-MEK5 117, CRFBP-R2 agonist 1, MEKK3 PB1 HTS 134*, CRFBP-R2 block 5, ABCB6 inh MLPCN 95, MEKK2wt confirm 102, MEKK2mut-MEK5 7 and MEKK3-MEK5 inh 102.
Screening CC1(C)C(=O)OC(c2cccn2-c2ccc([N+](=O)[O-])cc2)C(C)(C)C1=O (stereo not given) returned MEKK2mut PB1 HTS 0, MEKK2 WT-MEK5 104, CRFBP-R2 agonist -2, MEKK3 PB1 HTS 136*, CRFBP-R2 block 32, ABCB6 inh MLPCN 95, MEKK2wt confirm 103, MEKK2mut-MEK5 2 and MEKK3-MEK5 inh 104.
COc1ccc(CNCC(O)(c2ccc(Cl)cc2)c2ccc(Cl)cc2)cc1OC was read as MEKK2mut PB1 HTS 39, MEKK2 WT-MEK5 179*, CRFBP-R2 agonist 0, MEKK3 PB1 HTS 113, CRFBP-R2 block -23, ABCB6 inh MLPCN 97, MEKK2wt confirm 131, MEKK2mut-MEK5 9 and MEKK3-MEK5 inh 100.
